Test results from PubChem BioAssay (NCATS).
Records with an inconclusive call do not appear. The source made the active and inactive calls. Unless noted, the call rests on the fitted dose curve; in most records, active means well fitted curve in the direction sought with a large enough effect; inconclusive means small, poorly fitted or top-dose-only effect, or another doubt; inactive means no such curve, though single readings can be large; an effect the other way counts as inactive or inconclusive.

Experiments:
[1] = Cell Viability - BJ (AID 421; calls by dose curve;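 further: potency means the concentration at half of the fitted maximal effect; cells exposed to compound for 40 hours at 37 °C before readout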); conditions: BJ fibroblast viability, qHTS
How it was run: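 Quantitative HTS: ATP depletion in BJ cells after 40 hr compound exposure in complete culture medium, detected with CellTiter-Glo; AC50 from standard Hill fits.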

[2] = Cell Viability - Jurkat (AID 426;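 active means dose-dependent loss of cell ATP signal giving a full or clear fitted curve, ranked by lower potency value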;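 further: potency means the concentration at half of the fitted maximal effect; cells exposed to compound for 40 hours at 37 °C before ATP read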); conditions: qHTS
How it was run: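 Cells of the human T-cell leukemia line Jurkat (E6-1) are seeded at 5000 per well, treated with compound across a concentration range for 40 hours at 37 °C, then lysed with CellTiter-Glo; luminescence reports ATP.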

[3] = Cell Viability - Hek293 (AID 427;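 active means compounds whose dose-response curve shows a full or clear partial loss of cell viability, called from curve shape rather than a numeric limit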;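 further: potency means the concentration at half of the fitted maximal effect; cells exposed to compound for 40 hours at 37 °C before reading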); conditions: qHTS
How it was run: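 AC50 values derive from Hill-modelled concentration-response of ATP-based luminescence, normalized between DMSO-only and 100 uM tamoxifen controls. Cells were exposed in complete culture medium for 40 hr at 37 °C before detection.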

[4] = Cell Viability - HepG2 (AID 433; calls by dose curve;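 further: potency means the concentration at half of the fitted maximal effect; potency for ATP loss meaning cytotoxicity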); conditions: qHTS
How it was run: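 Cytotoxicity is scored as loss of intracellular ATP in HepG2 cells exposed to compounds for 40 h. Concentration-response curves, normalized to DMSO and 100 uM tamoxifen, give AC50 values.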

[5] = Cell Viability - MRC5 (AID 434; calls by dose curve;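 further: potency means the concentration at half of the fitted maximal effect; potency reflects cytotoxicity seen as loss of intracellular ATP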); conditions: MRC5 lung fibroblast viability, qHTS
How it was run: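 ATP luminescence read-out (CellTiter-Glo, 20 min RT) after 40 hr, 37 °C compound exposure of 1500 MRC5 cells/well. Data normalized to DMSO (basal) and 100 uM tamoxifen (100% inhibition); AC50 from standard Hill equation.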

[6] = Cell Viability - SK-N-SH (AID 435; calls by dose curve;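 further: potency means the concentration at half of the fitted maximal effect; compound exposure lasted 40 h at 37 °C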); conditions: SK-N-SH neuroblastoma cell viability qHTS
How it was run: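 Cells seeded at 1500 per well and incubated 5 hr at 37 °C. Compound added, then 40 hr at 37 °C. CellTiter-Glo added, 20 min at room temperature, luminescence read.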

[7] = Cell Viability - N2a (AID 540);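 further: cells exposed to compound for 40 h at 37 °C; plate controls were DMSO alone for no effect and tamoxifen control for full effect; nearly all actives have a fitted effect of over 45% in size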
How it was run: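 Cytotoxicity was scored as loss of cellular ATP in N2a cells, a mouse neuroblastoma line. Compounds are applied in a qHTS concentration series for 40 hr at 37 °C.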

[8] = Cell Viability - SH-SY5Y (AID 544); conditions: SH-SY5Y neuroblastoma cell viability; at 92.2 µM (top of the series);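 further: 0% = DMSO alone and -100% = 100 µM tamoxifen; nearly all actives have a fitted effect of over 55% in size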
How it was run: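 Cells were plated at 1500 per well and allowed 5 hr at 37 °C. Compounds were added across a concentration range and incubated 40 hr at 37 °C. CellTiter-Glo was added for 20 min at room temperature before luminescence reading.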

[9] = Cell Viability - Renal Proximal Tubule (AID 545);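 further: 0% = DMSO only and -100% = 100 µM tamoxifen; nearly all actives have a fitted effect of over 40% in size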
How it was run: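 Cytotoxicity is scored as a concentration-dependent drop in cellular ATP in primary rat renal proximal tubule cells exposed for 40 hr. AC50 derives from Hill modelling.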

[10] = Cell Viability - Mesenchymal (AID 546);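 further: cells exposed to compound for 40 hours before reading; 0% = DMSO only and -100% = 100 µM tamoxifen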
How it was run: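 Human renal mesenchymal cells (glomerulus-derived), 1000 cells/well, 5 hr 37 °C pre-incubation; compound 40 hr, 37 °C; CellTiter-Glo, 20 min RT; luminescence; AC50 via Hill equation.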

[11] = Cellular Toxicity (caspase-3) HepG2 (AID 654);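 further: cells exposed to compound for 16 hours before reading; 0% = DMSO alone and 100% = caspase signal from 100 µM tamoxifen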
How it was run: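 Caspase 3/7 activation in HepG2 is measured as rising luminescence after a 16 hr treatment at 37 °C. Values are scaled between DMSO basal and 100 uM tamoxifen, and AC50 is fitted with the Hill equation.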

[12] = Cellular Toxicity (caspase-3) Jurkat (AID 655);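 further: cells exposed to compound for 16 h at 37 °C before reading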
How it was run: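 Caspase 3/7 activation is scored as increased luminescence in Jurkat cells cultured with compound for 16 hours in complete medium. AC50 values come from Hill fits of qHTS concentration-response data normalized to DMSO and 100 uM tamoxifen controls.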

[13] = Cellular Toxicity (caspase-3) HUV-EC-C (AID 656);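 further: 0% = DMSO basal and 100% = 100 µM tamoxifen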
How it was run: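 Read-out: luminescence proportional to caspase 3/7 activity, measured 20 min after adding Caspase-Glo 3/7 reagent. Cells (HUV-EC-C) had received compound for 16 hr at 37°C. Increases relative to DMSO and 100 uM tamoxifen gave concentration-response AC50 values.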

[14] = Cellular Toxicity (caspase-3) SHSY5Y (AID 657)
How it was run: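 Cells plated and incubated 5 h at 37 °C, dosed over a concentration range, incubated 16 h, then given Caspase-Glo 3/7 reagent for 1 h at room temperature before luminescence reading. Staurosporine (10 uM) defined full stimulation.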

[15] = Cellular Toxicity (caspase-3) BJ (AID 658);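 further: 0% = DMSO basal and 100% = 10 µM staurosporine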
How it was run: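 qHTS, BJ fibroblasts, 1000 cells/well; 5 hr preincubation, 16 hr compound, 37 °C; Caspase-Glo 3/7 reagent, 1 hr RT; luminescence. DMSO = 0%, 10 uM staurosporine = 100%. Hill-equation AC50.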

[16] = Cellular Toxicity (caspase-3) MRC-5 (AID 659);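 further: 0% = DMSO basal and 100% = 10 µM staurosporine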
How it was run: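 MRC-5 fibroblasts, 1500/well; 16 h cpd, 37 °C; Caspase-Glo 3/7, 1 h RT; lumi read. Norm: DMSO = 0%, 10 uM staurosporine = 100%. Hill-fit AC50 from qHTS conc-response.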

[17] = Cellular Toxicity (caspase-3) Mesangial (AID 660);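 further: cells exposed to compound for 16 h before the caspase read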
How it was run: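 Seed cells derived from normal human renal glomeruli, incubate 5 h, add compounds across concentrations and incubate 16 h at 37 °C. Caspase 3/7 activation is then quantified by luciferase light, with AC50 derived by Hill modeling.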

[18] = Cellular Toxicity (caspase-3) SK-N-SH (AID 661);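 further: 0% = DMSO basal and 100% = 10 µM staurosporine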
How it was run: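 Cells were seeded and incubated 5 hr at 37 °C, dosed with compound over a concentration range for 16 hr, then given Caspase-Glo 3/7 reagent for 1 hr at room temperature before luminescence reading.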

[19] = Cellular Toxicity (caspase-3) H-4-II-E (AID 663);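 further: 0% = DMSO basal and 100% = 100 µM tamoxifen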
How it was run: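 H-4-II-E rat hepatoma, 1500 cells/well, 5 hr settle at 37 °C; compound 16 hr, 37 °C, complete medium; Caspase-Glo 3/7, 20 min RT; luminescence. DMSO = 0%, 100 uM tamoxifen = 100%; Hill-equation AC50.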

[20] = Cellular Toxicity (caspase-3) Hek293 (AID 664);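 further: cells exposed to compound for 16 h at 37 °C before readout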
How it was run: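 qHTS, HEK293 (human embryonic kidney), 16 h cpd exposure in complete medium. Caspase-3/7 activation = luminescence increase; normalized to DMSO/100 uM tamoxifen; Hill-fit AC50.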

[21] = Cellular Toxicity (caspase-3) N2a (AID 665);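 further: compound exposure lasted 16 h at 37 °C before readout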
How it was run: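 Caspase-3/7 activation, measured as increased luminescence from aminoluciferin release, is quantified in mouse N2a cells exposed to compounds for 16 h. Values are normalized to DMSO and 10 uM staurosporine, with AC50 derived by Hill modelling.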

[22] = Cellular Toxicity (caspase-3) NIH 3T3 (AID 666);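 further: caspase signal read after 16 h compound exposure; 0% = DMSO basal and 100% = 100 µM tamoxifen stimulation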
How it was run: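 Cells were plated at 1000 per well and incubated 5 hr at 37°C, then compound was added for 16 hr. Caspase-Glo 3/7 reagent followed for 20 min at room temperature before luminescence was read.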

[23] = Cellular Toxicity (caspase-3) Renal Proximal Tubule (AID 667);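 further: cells exposed to compound for 16 hours at 37 °C before detection; 0% = DMSO basal and 100% = 10 µM staurosporine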
How it was run: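 In qHTS format, rat primary proximal tubule cells seeded at 1000 per well are exposed to compounds for 16 hours at 37 °C. An increase in Caspase-Glo 3/7 luminescence indicates caspase activation.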

[24] = MultiTox-Fluor Cytotoxicity Assay - LYMP1-001 - Dead Cells (AID 946);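 further: 0% = DMSO and 100% = tetraoctylammonium bromide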
How it was run: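 In this qHTS, 15 uM tetraoctylammonium bromide defined 100% and DMSO defined basal activity. Lymphoblastoid cells (LYMP1-001, 2500 per well) received compound for 16 hr at 37 C before a fluorogenic dead-cell substrate readout at 485/520 nm.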

[25] = MultiTox-Fluor Cytotoxicity Assay - LYMP1-001 - Live Cells (AID 947);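 further: 0% = DMSO only and full inhibition = tetraoctylammonium bromide control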
[26] = Cell Viability - LYMP1-002 - Assay at 16 hr (AID 948);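 further: 0% = DMSO alone and full effect = 92 µM tetraoctylammonium bromide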
How it was run: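 Acute cytotoxicity is scored as a concentration-dependent fall in intracellular ATP in a human lymphoblastoid line (LYMP1-002) after 16 hr compound exposure at 37 C, measured by luciferase luminescence.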

[27] = MultiTox-Fluor Cytotoxicity Assay - LYMP1-002 - Live Cells (AID 955); further: on the % scale 0 is the no-effect control and ±100 the full control effect
How it was run: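 Cells were seeded at 2500 per well and incubated 5 hr. Compounds were then added for 16 hr at 37 C, followed by MultiTox-Fluor reagent for 60 min at room temperature and fluorescence reading of viable-cell protease signal.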

[28] = MultiTox-Fluor Cytotoxicity Assay - LYMP1-002 - Dead Cells (AID 960);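 further: 0% = DMSO and 100% = tetraoctylammonium bromide; nearly all actives have a fitted effect of over 60% in size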
How it was run: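 Cells were plated, rested 5 hr, then treated with compound dilution series for 16 hr at 37 C. After adding substrate reagent and 60 min at room temperature, dead-cell protease fluorescence gave concentration-response curves fitted by the Hill equation.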

[29] = MultiTox-Fluor Cytotoxicity Assay - LYMP1-003 - Dead Cells (AID 961);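 further: 0% = DMSO and 100% = tetraoctylammonium bromide; nearly all actives have a fitted effect of over 70% in size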
How it was run: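 Acute toxicity is scored as increased dead-cell protease activity in human lymphoblastoid LYMP1-003 cells after 16 h compound exposure in complete culture medium. Activity is normalized to DMSO basal and 15 uM tetraoctylammonium bromide as full response.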

[30] = MultiTox-Fluor Cytotoxicity Assay - LYMP1-003 - Live Cells (AID 962);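 further: 0% = DMSO only and full loss = 92 µM tetraoctylammonium bromide; cytotoxic hits lower the live-cell protease signal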
How it was run: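 Acute cytotoxicity is scored as a drop in live-cell protease activity in human lymphoblastoid LYMP1-003 cells after 16 hr compound exposure at 37 C. AC50 values come from Hill-equation modelling of concentration-response data.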

[31] = Cell Viability - LYMP1-003 - Assay at 24 hr (AID 963);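 further: plate controls were DMSO only for no effect and tetraoctylammonium bromide positive control for full effect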
How it was run: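 Cytotoxicity is scored as a concentration-dependent fall in ATP-linked luciferase signal in human lymphoblastoid LYMP1-003 cells treated 24 hr at 37 C in complete culture medium.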

[32] = Cell Viability - LYMP2-003 (AID 965);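 further: cells exposed to compounds for 24 h before reading; 0% = DMSO only and full effect = 92 µM tetraoctylammonium bromide; nearly all actives have a fitted effect of over 50% in size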
How it was run: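 Acute cytotoxicity is scored as a concentration-dependent drop in intracellular ATP, measured by luciferase luminescence in human lymphoblastoid cells treated for 24 hours at 37 C. AC50 values derive from Hill-equation modelling.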

[33] = Cell Viability - LYMP2-004 (AID 966);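 further: plate controls were DMSO only for no effect and tetraoctylammonium bromide control for full effect; nearly all actives have a fitted effect of over 65% in size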
How it was run: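 qHTS cytotoxicity: human lymphoblastoid line, 24 hr compound treatment, 37 C, complete medium. Viability read as cellular ATP via luciferase luminescence; tetraoctylammonium bromide served as positive control.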

[34] = Cell Viability - LYMP2-005 (AID 967);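 further: plate controls were DMSO only for no effect and 92 µM tetraoctylammonium bromide control for full effect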
How it was run: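 qHTS viability screen in LYMP2-005 cells: 24 h at 37 C with compound, ATP luminescence via CellTiter-Glo, AC50 from Hill curves.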

[35] = Cell Viability - LYMP2-009 (AID 968);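 further: 0% = DMSO alone and the full-kill end = tetraoctylammonium bromide at 92 µM; nearly all actives have a fitted effect of over 55% in size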
Source text: NIH Chemical Genomics Center [NCGC]
NIH Molecular Libraries Screening Centers Network [MLSCN]
National Institutes of Environmental Health Sciences [NIEHS]
National Toxicology Program [NTP]
We have developed a 1536-well cell-based assay for quantitative high throughput screening (qHTS) against a number of cell lines to determine in vitro cytotoxicity of small molecules. This particular assay uses a human lymphoblastoid cell line (LYMP2-009) purchased from Coriell Institute for Medical Research.
NCGC Assay Protocol Summary:
The CellTiter-Glo luminescent cell viability assay (Promega) is a homogeneous method to measure the number of viable cells in culture. The end point readout of this assay is based on quantitation of intracellular ATP, an indicator of metabolic activity, using the luciferase reaction. […]
Using the CellTiter-Glo luminescent cell viability assay, the amount of cellular ATP was measured in the lymphoblastoid cell line with complete culture medium following compound treatment for 24 hours. […] Library compounds were measured for their ability to cause acute toxicity in the cell line, as reflected by a decrease in intracellular ATP levels, in a concentration-dependent manner. […] AC50 values were determined from concentration-response data modeled with the standard Hill equation. […]
8. Detection; Luminescence; Viewlux plate reader […]

[36] = Cell Viability - LYMP2-011 (AID 969);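 further: 0% = DMSO only and full inhibition = 92 µM tetraoctylammonium bromide; nearly all actives have a fitted effect of over 60% in size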
How it was run: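 In this qHTS cytotoxicity format, compounds are tested across concentrations on human lymphoblastoid cells in complete medium for 24 hours at 37 C. Viability is taken as cellular ATP measured by luciferase luminescence.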

[37] = Cell Viability - LYMP2-013 (AID 970);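 further: 0% = DMSO only and full inhibition = tetraoctylammonium bromide control; nearly all actives have a fitted effect of over 55% in size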
How it was run: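 Cytotoxicity is scored as a concentration-dependent drop in intracellular ATP in human lymphoblastoid cells after 24 hr compound exposure at 37 C. ATP is quantified by luciferase luminescence, and AC50 values come from Hill-equation modeling.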

[38] = Cell Viability - LYMP2-015 (AID 971);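 further: 0% = DMSO only and full effect = 92 µM tetraoctylammonium bromide; nearly all actives have a fitted effect of over 55% in size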
How it was run: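 Cells are seeded at 2500 per well and incubated 5 hr at 37 C. Compounds are added across a concentration series for 24 hr at 37 C. CellTiter-Glo is added, and luminescence is read after 30 min at room temperature.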

[39] = Cell Viability - LYMP2-017 (AID 972)
How it was run: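 Cytotoxicity is scored as a concentration-dependent drop in cellular ATP in a human lymphoblastoid line after 24 hr treatment at 37 C. Values are AC50s from Hill-equation modelling.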

[40] = Cell Viability - LYMP2-019 (AID 973)
How it was run: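 Cytotoxicity is scored as a concentration-dependent drop in cellular ATP after cells (2500/well) receive compound for 24 hr at 37 C. Tetraoctylammonium bromide serves as positive control.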

CO[C@H]1/C=C/O[C@@]2(C)Oc3c(C)c(O)c4c(O)c(c(/C=N/N5CCN(C)CC5)c(O)c4c3C2=O)NC(=O)/C(C)=C\C=C\[C@H](C)[C@H](O)[C@@H](C)[C@@H](O)[C@@H](C)[C@H](OC(C)=O)[C@@H]1C
active: viability change, negative = cytotoxic [8] -92.1%
inactive: Potency [1] > 92 µM | Potency [2] > 92 µM | Potency [3] > 92 µM | Potency [4] > 92 µM | Potency [5] > 92 µM | Potency [6] > 92 µM | outcome [7] | outcome [9] | outcome [10] | outcome [11] | outcome [12] | outcome [13] | outcome [14] | outcome [15] | outcome [16] | outcome [17] | outcome [18] | outcome [19] | outcome [20] | outcome [21] | outcome [22] | outcome [23] | outcome [24] | outcome [25] | outcome [26] | outcome [27] | outcome [28] | outcome [29] | outcome [30] | outcome [31] | outcome [32] | outcome [33] | outcome [34] | outcome [35] | outcome [36] | outcome [37] | outcome [38] | outcome [39] | outcome [40]
